# ADAM17 inh – ADAM17 inhibitors, primary screen, biochemical, QFRET; inhibition, % at 6.95 µM; AID 720648, 2013; Disintegrin and metalloproteinase domain-containing protein 17 (Homo sapiens), P78536; recombinant ADAM17, EDANS/DABCYL FRET peptide cleavage; hit rate 0.83% among 370,000;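 active means inhibition above the mean of compounds lying between control limits plus 3 SD, set per campaign, cut at about 8.5% in these data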;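 further: 0% = DMSO-only wells as the low control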
# ADAM10 inh – human ADAM10 inhibitors, primary screen, biochemical, QFRET, HTS; Disintegrin and metalloproteinase domain-containing protein 10 (Homo sapiens), O14672; recombinant ADAM10, EDANS/DABCYL FRET peptide cleavage, 3 h; inhibition, % at 7 µM; hit rate 0.62% among 370,000; AID 720582, 2013;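 active means inhibition above a per-campaign cutoff equal to the mean of compounds falling between control-based bounds plus 3 SD, cut at about 20% in these data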;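 further: 0% = DMSO wells while the 100% control is not disclosed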
# PLC-gamma1 inh – PLC-gamma1 enzyme inhibitors, primary screen, biochemical, fluorescence, purified enzyme; 1-phosphatidylinositol 4,5-bisphosphate phosphodiesterase gamma-1 (Homo sapiens), P19174; fluorogenic substrate; inhibition, % at 12.2 µM; hit rate 0.84% among 370,000; AID 720700, 2013; in the data active means inhibition above about 9.5%
# proKLK7 act – proKLK7 zymogen activators, primary screen, biochemical, fluorescence intensity | Kallikrein-7 (Homo sapiens), P49862 | purified proKLK7, EDANS-DABCYL substrate fluorescence; 100% is mature enzyme control, 0% vehicle | activation, % at 7 µM | hit rate 0.9% among 370,000 | AID 652039, 2013;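 active means activation above the mean of all tested compounds plus 3 SD, computed per campaign excluding outliers beyond control limits, cut at about 13% in these data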
# PLC-beta3 inh – human PLC-beta3 inhibitors, primary screen, biochemical, fluorescence. 1-phosphatidylinositol 4,5-bisphosphate phosphodiesterase beta-3 (Homo sapiens), Q01970. Purified PLC-beta3, fluorogenic substrate. inhibition, % at 12.2 µM. hit rate 0.18% among 370,000. AID 720704, 2013; in the data active means inhibition above about 11%;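 further: 0% = median of compound wells on plate and 100% = full blocker control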
# ADAM10 confirm – human ADAM10 inhibitors, confirmation, biochemical, QFRET, triplicate; shares compounds with ADAM10 inh; inhibition, % at 6.95 µM; AID 743208, 2013; ADAM10 QFRET peptide cleavage, EDANS fluorescence; hit rate 1% among 2,100;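 active means inhibition above about 20% chosen separately for each screening run, limit read from the data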;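 further: 0% = DMSO wells and 100% = marimastat wells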
# ADAM17 ctr – ADAM17 inhibitors, counter-screen for ADAM10 exosite inhibitor project, biochemical, QFRET, high throughput; inhibition, % at 6.95 µM; ADAM17 QFRET peptide cleavage, EDANS fluorescence; hit rate 0.5% among 2,100; shares compounds with ADAM10 inh;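 active means mean triplicate inhibition above the solvent-only control wells' mean plus 3 SD, cut at about 12% in these data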;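 further: 0% = DMSO wells and 100% = marimastat wells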
# ADAM10 ctr – ADAM10 inhibitors, counter-screen for ADAM17 exosite inhibitor project, biochemical, FRET, human ADAM10; hit rate 47% among 2,900; shares compounds with ADAM17 inh; recombinant ADAM10, EDANS/DABCYL FRET peptide cleavage, 3 h; inhibition, % at 6.95 µM;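 active means mean inhibition over the triplicate runs exceeds the activity threshold set in the earlier primary screen, cut at about 20% in these data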;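 further: 0% = DMSO wells and 100% = marimastat wells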
# ADAM17 confirm – ADAM17 inhibitors, hit retest, confirmation, biochemical, QFRET peptide cleavage. hit rate 65% among 2,900. inhibition, % at 6.95 µM. AID 743257, 2014. recombinant ADAM17, EDANS/DABCYL QFRET peptide cleavage. shares compounds with ADAM17 inh;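 active means mean inhibition across replicates above the hit cutoff set in the primary screen, cut at about 8.5% in these data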;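 further: 0% = DMSO wells and 100% = marimastat wells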
# * hit, by the source's call; . = no result given. Only some compounds are listed: those with a hit (about 2.9% of all), similar ones and a draw of the others.
SMILES,ADAM17 inh,ADAM10 inh,PLC-gamma1 inh,proKLK7 act,PLC-beta3 inh,ADAM10 confirm,ADAM17 ctr,ADAM10 ctr,ADAM17 confirm
C[C@@H]1/C=C/CC(=O)N2[C@H](CC(=O)N[C@@H]1c1ccccc1)C[C@@H](C)[C@H]2c1ccccc1,-0.5,-6.2,-1.4,0.2,0.5,.,.,.,.
O=C(COC(=O)c1cccc(S(=O)(=O)N2CCOCC2)c1)Nc1nc(-c2ccccc2Cl)cs1,16.4*,37.1*,8.4,0.3,10.0,10.2,4.0,34.9*,17.5*
O/N=C/c1cc(Br)ccc1OCc1cccc(F)c1,11.4*,27.6*,5.7,-0.3,-2.9,4.4,0.7,17.9,9.5*
O=C1c2ccccc2C(=O)N1CCCCN(C(=O)c1cccc([N+](=O)[O-])c1)c1ccc(Cl)cc1,10.2*,25.8*,6.2,0.2,9.0,5.3,1.9,30.2*,14.1*
CC(C)(C)NC(=O)C(c1cccnc1)N(C(=O)c1cnc[nH]1)c1ccc(C(C)(C)C)cc1 (stereo not given),1.1,4.0,4.6,.,3.3,.,.,.,.
COC(=O)[C@]12C[C@H](CC(=O)NCc3ccc(OC)c(OC)c3)C(=O)N(Cc3cccc4ccccc34)C1=C[C@H](C(C)(C)C)O[C@@H]2C,8.8*,19.9*,3.3,0.9,5.1,6.5,2.9,29.0*,21.9*
CCN(CC)C(=O)[C@H]1C[C@H](CC(=O)NCc2cccc(C(F)(F)F)c2)C(=O)N2CCc3c([nH]c4ccc(Cl)cc34)[C@]12C,10.7*,23.2*,3.8,0.0,1.6,3.0,1.2,30.8*,13.4*
COc1ccc(NC(=O)CCOc2cc(C)ccc2C)cc1S(=O)(=O)N1CCCCC1,12.3*,24.2*,6.9,-0.3,4.7,1.7,0.7,8.9,9.2*
CCOC(=O)/C(=N/Nc1ccc(C)cc1)S(=O)(=O)c1ccc(Cl)cc1,0.3,9.8,1.6,0.1,5.8,.,.,.,.
FC(F)(F)c1cccc(NC(=S)NCc2ccc(Cl)cc2)c1,9.1*,22.3*,2.0,0.6,0.1,2.9,2.3,26.1*,15.0*
COc1ccccc1NC(=O)OC1CCC12CCCCC2 (stereo not given),-3.1,-10.9,-2.5,0.4,-0.3,.,.,.,.
Cc1ccc(C2C3C(=O)N(c4ccc(C)cc4)C(=O)C3N3CCCN23)cc1 (stereo not given),-2.6,-5.0,0.9,-0.4,-6.1,.,.,.,.
O=C(CSc1n[nH]c(=O)n1C1CC1)Nc1ccc(Cl)c(Cl)c1,-0.7,4.2,5.0,0.0,-4.3,.,.,.,.
CCOc1ccc(Br)cc1S(=O)(=O)Nc1ccc(Cl)c(S(=O)(=O)N(CC)c2ccccc2)c1,9.4*,27.2*,-0.5,0.2,-1.0,7.7,3.0,34.5*,19.1*
Cc1cccc(C)c1NC(=O)C(c1ccc(C#N)cc1)n1c(=O)c(-c2ccco2)nc2ccccc21 (stereo not given),-78.8,-259.7,-102.2,-4.7,-158.5,.,.,.,.
COc1ccc(Cl)cc1Cn1c(C)c(C(=O)NCc2ccc(F)cc2)sc1=O,11.0*,27.3*,3.6,0.6,2.1,1.8,1.2,11.7,4.9
Cc1ccccc1NS(=O)(=O)c1cc(C(=O)Nc2cccc([N+](=O)[O-])c2)ccc1C,10.7*,27.0*,2.2,0.1,1.4,6.5,1.7,35.7*,22.0*
O=S(=O)(NCC(Nc1ccc(Cl)cc1)c1ccccc1)c1ccccc1 (stereo not given),26.2*,53.0*,9.4,0.9,10.0,10.5,3.4,45.9*,22.2*
O=C(CCc1ccccc1)N[C@H]1[C@@H](OC(=O)c2cnccn2)CCC[C@]12C(=O)N(Cc1ccccc1)c1ccccc12,0.2,-3.9,0.6,0.1,-1.6,.,.,.,.
O=C(CSc1nc2ccccc2[nH]1)Nc1nc(-c2cccc(Br)c2)cs1,22.8*,49.8*,-4.8,-2.5,-9.3,22.8*,6.6,39.6*,23.9*
CCCCNC(=O)C[C@H]1C[C@@]2(C(=O)OC)C(=C[C@H](C(C)C)O[C@@H]2C2CC2)N(Cc2ccc(Cl)cc2Cl)C1=O,-10.5,-4.6,-2.4,-0.5,3.1,.,.,.,.
O=C(c1ccc(NS(=O)(=O)c2ccccc2)cc1)N1CCN(c2ccccc2)CC1,-2.4,-0.3,0.4,-0.1,-2.5,.,.,.,.
O=C(C(=O)N1CCN(c2ccccc2Cl)CC1)c1c[nH]c2ccccc12,13.7*,25.9*,1.8,0.8,-2.1,6.2,0.8,20.6*,11.8*
CC(C)(C)NC(=O)C(c1ccc(-c2ccccc2)cc1)N(C[C@H]1CC[C@@H]([C@@H]2CC[C@H](CO)O2)O1)C(=O)c1ccc2ccccc2c1 (stereo not given in full),10.3*,21.2*,4.4,0.0,4.1,3.2,0.7,16.0,10.1*
N#CCC(=O)Nc1ccc(C(=O)Nc2cccc(S(=O)(=O)N3CCCC3)c2)cc1,1.1,-2.0,-15.4,-0.1,-13.3,.,.,.,.
SMILES,ADAM17 inh,ADAM10 inh,PLC-gamma1 inh,proKLK7 act,PLC-beta3 inh,ADAM10 confirm,ADAM17 ctr,ADAM10 ctr,ADAM17 confirm
C=C[C@H]1C(C(=O)OCC)=CC[C@@H](c2ccccc2)N1S(=O)(=O)c1ccc(C)cc1,13.5*,28.4*,0.4,1.5,3.4,3.5,1.4,15.7,6.5
O=C(NCCO)c1cccc(-c2ccc3nncn3c2)c1,-4.4,1.5,-1.8,-0.7,-2.7,.,.,.,.
COc1cc2c(cc1OC)C(c1ccc(Cl)cc1)=NCC2,0.8,4.0,-31.9,1.6,-52.6,.,.,.,.
Cc1ccc(C(=O)Nc2ncccc2C)o1,2.2,1.7,2.8,0.0,-2.5,.,.,.,.
O=C(N/N=C/c1ccc(O)cc1)c1[nH]c2ccc(Br)cc2c1-c1ccccc1,-6.5,-38.3,-133.3,-11.7,-155.6,.,.,.,.
CCN(CC)c1ccc(NC(=O)COc2ccccc2C)cc1S(=O)(=O)Nc1ccccc1OC,7.9,20.6*,1.5,0.2,-0.3,10.8,3.3,.,.
Nc1nc(SCC(=O)Nc2ccccc2-c2ccccc2)n[nH]1,-2.2,3.3,-2.0,-0.3,0.7,.,.,.,.
COc1ccc(-c2csc(NC(=O)CSc3nc(C)cs3)n2)cc1,1.3,5.2,0.9,0.3,-2.5,.,.,.,.
